# Measurements reported in PubChem BioAssay AID1159580 (chemical genetic matrix, 2015).
# Several values for one entry are separate records, joined by “and”; a condition that tells them apart may be missing. Equal values may be shown once. The campaign covered roughly 5,500 compounds. About 2,000 (36%) were called active. Not shown: some 18% with an inconclusive outcome. The list shows a part of the results. Unmarked numbers belong to inactive results. No stated cut-off is given here; in the data, active means normalized growth mostly below about 0.91 (no sharp cut-off); inconclusive means no clear call, values can overlap the other calls; inactive means mostly above about 0.92.
# Test: chemical genetic growth profiling, strain panel (AID 1159580);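 further: tested at 20 µM; growth read once vehicle control cultures reached saturation at 30 °C; 1 = growth at the plate median or of vehicle wells; lower values mean less growth of the strain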
# Conditions: S. cerevisiae deletion strains, growth OD
structure (smiles),measurement,setting,value
C[C@@H]1CC[C@@]23CCC4(C)[C@@](C=CC5[C@@]6(C)CCC(=O)C(C)(C)C6CC[C@]54C)(OC2=O)C3[C@H]1C (stereo not given in full),normalized growth,"locus YAL013W, strain DEP1, active compounds read low",1.03
same,normalized growth,"locus YAL021C, strain ccr4, active compounds read low",0.998
same,normalized growth,"locus YAL026C, strain drs2, active compounds read low",1.01
same,normalized growth,"locus YAL030W, strain snc1, active compounds read low",0.998
same,normalized growth,"locus YBL061C, strain skt5, active compounds read low",0.994
same,normalized growth,"locus YBR009C, strain hhf1, active compounds read low",1.02
same,normalized growth,"locus YBR021W, strain FUR4, active compounds read low",1.01
same,normalized growth,"locus YBR023C, strain chs3, active compounds read low",1
same,normalized growth,"locus YBR171W, strain sec66, active compounds read low",0.99
same,normalized growth,"locus YBR229C, strain ROT2, active compounds read low",1.02
same,normalized growth,"locus YBR231C, strain swc5, active compounds read low",1.01
same,normalized growth,"locus YBR279W, strain paf1, active compounds read low",0.99
same,normalized growth,"locus YCL011C, strain gbp2, active compounds read low",1.02
same,normalized growth,"locus YCL016C, strain dcc1, active compounds read low",0.981
same,normalized growth,"locus YCL029C, strain bik1, active compounds read low",1.03
same,normalized growth,"locus YCL061C, strain MRC1, active compounds read low",1.01
same,normalized growth,"locus YCL069W, strain vba3, active compounds read low",0.997
same,normalized growth,"locus YCR088W, strain abp1, active compounds read low",0.992
same,normalized growth,"locus YDL005C, strain med2, active compounds read low",1
same,normalized growth,"locus YDL035C, strain GPR1, active compounds read low",1.02
same,normalized growth,"locus YDL040C, strain nat1, active compounds read low",0.997
same,normalized growth,"locus YDL074C, strain BRE1, active compounds read low",1.01
same,normalized growth,"locus YDL101C, strain DUN1, active compounds read low",1.03
same,normalized growth,"locus YDL185W, strain tfp1, active compounds read low",0.989
same,normalized growth,"locus YDL192W, strain arf1, active compounds read low",1.01
same,normalized growth,"locus YDR001C, strain nth1, active compounds read low",0.987
same,normalized growth,"locus YDR069C, strain doa4, active compounds read low",1
same,normalized growth,"locus YDR101C, strain arx1, active compounds read low",1.01
same,normalized growth,"locus YDR137W, strain rgp1, active compounds read low",1.04
same,normalized growth,"locus YDR150W, strain NUM1, active compounds read low",1.02
same,normalized growth,"locus YDR159W, strain sac3, active compounds read low",1
same,normalized growth,"locus YDR162C, strain NBP2, active compounds read low",1.04
same,normalized growth,"locus YDR195W, strain ref2",0.957
same,normalized growth,"locus YDR297W, strain sur2, active compounds read low",1.02
same,normalized growth,"locus YDR318W, strain mcm21, active compounds read low",1.04
same,normalized growth,"locus YDR334W, strain swr1, active compounds read low",0.998
same,normalized growth,"locus YDR335W, strain msn5, active compounds read low",1
same,normalized growth,"locus YDR388W, active compounds read low",1
same,normalized growth,"locus YDR392W, strain spt3, active compounds read low",1.01
same,normalized growth,"locus YDR502C, strain sam2, active compounds read low",1.02
same,normalized growth,"locus YEL003W, strain gim4, active compounds read low",1.01
same,normalized growth,"locus YEL037C, strain rad23, active compounds read low",1.01
same,normalized growth,"locus YEL061C, strain CIN8 (second series), active compounds read low",0.99
same,normalized growth,"locus YEL061C, strain CIN8, active compounds read low",1.02
same,normalized growth,"locus YER015W, strain faa2, active compounds read low",1.01
same,normalized growth,"locus YER016W, strain bim1, active compounds read low",0.993
same,normalized growth,"locus YER110C, active compounds read low",1.01
same,normalized growth,"locus YER111C, strain swi4, active compounds read low",0.995
same,normalized growth,"locus YER155C, strain BEM2 (second series), active compounds read low",1.01
same,normalized growth,"locus YER155C, strain BEM2, active compounds read low",1.02
same,normalized growth,"locus YER167W, strain BCK2, active compounds read low",1.01
same,normalized growth,"locus YFR010W, strain ubp6, active compounds read low",1.02
same,normalized growth,"locus YGL078C, strain dbp3, active compounds read low",1.01
same,normalized growth,"locus YGL086W, strain mad1, active compounds read low",1
same,normalized growth,"locus YGL167C, strain pmr1, active compounds read low",0.994
same,normalized growth,"locus YGL173C, strain kem1, active compounds read low",1.01
same,normalized growth,"locus YGL227W, strain vid30, active compounds read low",0.983
same,normalized growth,"locus YGL240W, strain doc1, active compounds read low",1.03
same,normalized growth,"locus YGL248W, strain PDE1, active compounds read low",1.02
same,normalized growth,"locus YGL253W, strain hxk2, active compounds read low",1
same,normalized growth,"locus YGR135W, strain pre9, active compounds read low",1
same,normalized growth,"locus YGR229C, strain SMI1, active compounds read low",1.02
same,normalized growth,"locus YGR252W, strain gcn5, active compounds read low",1.02
same,normalized growth,"locus YHR013C, strain ard1, active compounds read low",0.986
same,normalized growth,"locus YHR027C, strain rpn1, active compounds read low",1.01
same,normalized growth,"locus YHR030C, strain SLT2, active compounds read low",1.02 and 0.996
same,normalized growth,"locus YHR079C, strain IRE1 (second series), active compounds read low",1.02
same,normalized growth,"locus YHR079C, strain IRE1, active compounds read low",1.01
same,normalized growth,"locus YHR094C, strain hxt1, active compounds read low",1.11 [resistant] (active)
same,normalized growth,"locus YHR129C, strain ARP1, active compounds read low",1.02
same,normalized growth,"locus YHR142W, strain chs7, active compounds read low",0.97
same,normalized growth,"locus YHR200W, strain rpn10, active compounds read low",1.02
same,normalized growth,"locus YIL066C, strain RNR3, active compounds read low",1.03
same,normalized growth,"locus YIL073C, strain SPO22, active compounds read low",1
same,normalized growth,"locus YIL125W, strain kgd1, active compounds read low",0.992
same,normalized growth,"locus YIR030C, strain dcg1, active compounds read low",1.04
same,normalized growth,"locus YJL092W, strain hpr5, active compounds read low",0.989
same,normalized growth,"locus YJL095W, strain BCK1 (second series), active compounds read low",1
same,normalized growth,"locus YJL095W, strain BCK1, active compounds read low",1.04 and 0.991
same,normalized growth,"locus YJL115W, strain asf1, active compounds read low",0.993
same,normalized growth,"locus YJL129C, strain trk1, active compounds read low",0.98
same,normalized growth,"locus YJL134W, strain LCB3, active compounds read low",1.01
same,normalized growth,"locus YJL154C, strain vps35, active compounds read low",0.981
same,normalized growth,"locus YJL164C, strain tpk1, active compounds read low",1.01
same,normalized growth,"locus YJL166W, strain qcr8, active compounds read low",1.01
same,normalized growth,"locus YJL168C, strain set2, active compounds read low",1.01
same,normalized growth,"locus YJL187C, strain SWE1 (second series), active compounds read low",1.03
same,normalized growth,"locus YJL187C, strain SWE1, active compounds read low",0.993
same,normalized growth,"locus YJR043C, strain POL32, active compounds read low",1.02
same,normalized growth,"locus YJR066W, strain TOR1, active compounds read low",0.953
same,normalized growth,"locus YKL009W, strain mrt4, active compounds read low",1.01
same,normalized growth,"locus YKL068W, active compounds read low",1.02
same,normalized growth,"locus YKL085W, strain MDH1 (second series), active compounds read low",1
same,normalized growth,"locus YKL085W, strain MDH1, active compounds read low",1
same,normalized growth,"locus YKL160W, strain elf1, active compounds read low",0.999
same,normalized growth,"locus YKR001C, strain vps1, active compounds read low",0.977
same,normalized growth,"locus YKR026C, strain gcn3, active compounds read low",1
same,normalized growth,"locus YKR091W, strain srl3, active compounds read low",0.994
same,normalized growth,"locus YLL001W, strain dnm1, active compounds read low",0.982
same,normalized growth,"locus YLL026W, active compounds read low",1
same,normalized growth,"locus YLL041C, strain sdh2, active compounds read low",1
same,normalized growth,"locus YLR027C, strain aat2, active compounds read low",1.02
same,normalized growth,"locus YLR039C, strain RIC1, active compounds read low",1.05
same,normalized growth,"locus YLR058C, strain SHM2, active compounds read low",1.02
same,normalized growth,"locus YLR102C, strain apc9, active compounds read low",1.01
same,normalized growth,"locus YLR113W, strain HOG1, active compounds read low",1
same,normalized growth,"locus YLR221C, strain rsa3, active compounds read low",0.988
same,normalized growth,"locus YLR258W, strain gsy2, active compounds read low",1.01
same,normalized growth,"locus YLR262C, strain YPT6 (second series), active compounds read low",1.02
same,normalized growth,"locus YLR262C, strain YPT6, active compounds read low",1.07
same,normalized growth,"locus YLR268W, strain sec22, active compounds read low",0.995
same,normalized growth,"locus YLR320W, strain mms22, active compounds read low",1
same,normalized growth,"locus YLR330W, strain CHS5, active compounds read low",1.02
same,normalized growth,"locus YLR342W, strain FKS1 (second series), active compounds read low",1.01
same,normalized growth,"locus YLR342W, strain FKS1, active compounds read low",1.01
same,normalized growth,"locus YLR357W, strain rsc2, active compounds read low",0.991
same,normalized growth,"locus YLR370C, strain arc18, active compounds read low",0.996
same,normalized growth,"locus YLR371W, strain rom2, active compounds read low",1.1 [resistant] (active)
same,normalized growth,"locus YLR384C, strain iki3, active compounds read low",0.989
same,normalized growth,"locus YLR418C, strain cdc73, active compounds read low",1.01
same,normalized growth,"locus YML016C, strain PPZ1, active compounds read low",1.02
same,normalized growth,"locus YML032C, strain rad52, active compounds read low",1.04
same,normalized growth,"locus YML120C, strain ndi1, active compounds read low",0.994
same,normalized growth,"locus YML124C, strain tub3, active compounds read low",1.02
same,normalized growth,"locus YMR058W, strain fet3, active compounds read low",1.01
same,normalized growth,"locus YMR078C, strain ctf18, active compounds read low",1.09
same,normalized growth,"locus YMR125W, strain sto1, active compounds read low",0.978
same,normalized growth,"locus YMR129W, active compounds read low",0.99
same,normalized growth,"locus YMR205C, strain PFK2, active compounds read low",0.983
same,normalized growth,"locus YMR223W, strain ubp8, active compounds read low",1.04
same,normalized growth,"locus YMR231W, strain pep5, active compounds read low",0.993
same,normalized growth,"locus YMR307W, strain GAS1, active compounds read low",1.06
same,normalized growth,"locus YNL067W, strain RPL9B, active compounds read low",1.02
same,normalized growth,"locus YNL071W, strain lat1, active compounds read low",1.01
same,normalized growth,"locus YNL153C, strain GIM3, active compounds read low",1.03
same,normalized growth,"locus YNL183C, strain NPR1, active compounds read low",0.964
same,normalized growth,"locus YNL209W, strain ssb2, active compounds read low",0.988
same,normalized growth,"locus YNL233W, strain BNI4, active compounds read low",1.03
same,normalized growth,"locus YNL248C, strain rpa49, active compounds read low",1.02
same,normalized growth,"locus YNL250W, strain rad50, active compounds read low",1
same,normalized growth,"locus YNL271C, strain bni1, active compounds read low",1.01
same,normalized growth,"locus YNL298W, strain CLA4, active compounds read low",1.01
same,normalized growth,"locus YNL307C, strain MCK1, active compounds read low",1.02
same,normalized growth,"locus YNL322C, strain KRE1 (second series), active compounds read low",1
same,normalized growth,"locus YNL322C, strain KRE1, active compounds read low",1.01
same,normalized growth,"locus YNR049C, strain mso1, active compounds read low",0.994
same,normalized growth,"locus YNR052C, strain pop2, active compounds read low",1.02
same,normalized growth,"locus YOL006C, strain TOP1, active compounds read low",1
same,normalized growth,"locus YOL012C, strain htz1",1.03
same,normalized growth,"locus YOL147C, strain pex11, active compounds read low",1.01
same,normalized growth,"locus YOR001W, strain rrp6, active compounds read low",1.02
same,normalized growth,"locus YOR061W, strain CKA2, active compounds read low",1.01
same,normalized growth,"locus YOR069W, strain VPS5, active compounds read low",1.01
same,normalized growth,"locus YOR070C, strain gyp1, active compounds read low",0.995
same,normalized growth,"locus YOR080W, strain dia2, active compounds read low",0.996
same,normalized growth,"locus YOR083W, strain WHI5, active compounds read low",1.01
same,normalized growth,"locus YOR106W, strain vam3, active compounds read low",1
same,normalized growth,"locus YOR136W, strain idh2, active compounds read low",1.01
same,normalized growth,"locus YOR144C, strain elg1, active compounds read low",1.02
same,normalized growth,"locus YOR184W, strain ser1, active compounds read low",1.01
same,normalized growth,"locus YOR231W, strain MKK1, active compounds read low",1.01
same,normalized growth,"locus YOR265W, strain rbl2, active compounds read low",1.01
same,normalized growth,"locus YOR270C, strain vph1, active compounds read low",1.03
same,normalized growth,"locus YOR290C, strain snf2, active compounds read low",0.97
same,normalized growth,"locus YOR316C, strain cot1, active compounds read low",1.03
same,normalized growth,"locus YPL051W, strain arl3, active compounds read low",1.04
same,normalized growth,"locus YPL078C, strain atp4, active compounds read low",1.01
same,normalized growth,"locus YPL106C, strain sse1, active compounds read low",1.01
same,normalized growth,"locus YPL240C, strain hsp82, active compounds read low",0.996
same,normalized growth,"locus YPL256C, strain CLN2, active compounds read low",0.987
same,normalized growth,"locus YPR119W, strain clb2, active compounds read low",1.02
same,normalized growth,"locus YPR141C, strain kar3, active compounds read low",1.04
same,normalized growth,"locus YPR163C, strain tif3, active compounds read low",1.01
same,normalized growth,"locus YPR167C, strain met16, active compounds read low",1.01
same,normalized growth,"strain wtn01, active compounds read low",0.995
